Consider eleven compounds from PubChem BioAssay (NCATS).

Results filed as inconclusive are left out. Active and inactive are the calls of the source. Calls come from the whole dose curve; as a rule, active = well fitted inhibition curve with a large enough effect; inconclusive = small, poorly fitted or top-dose-only effect; inactive = no such curve, though single readings can be large or run the other way.
Potency is the fitted concentration of half-maximal effect.

The assay in a line: qHTS Screen of the MIPE 4.0 Collection Against Ewings Sarcoma (TC32) (AID 1259256).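 For viability (percent of control): 100% = DMSO-treated cells and 0% = medium-only wells without cells.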 Note: nearly all actives have a fitted effect of over 45% in size. The note with it: TC32 Ewing sarcoma viability, CellTiter-Glo, 48 h; series mostly up to 45.8 µM; viability (percent of control): at the top concentration. In outline: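 Dose series incubated 48 h with cells in RPMI plus 5% FBS, glutamine and penicillin/streptomycin; cell viability then quantified via CellTiter-Glo.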
(In qHTS, concentration-response curves come from the screen itself.)
Take `CC(C(=O)O)c1ccc(-c2ccccc2)c(F)c1` (stereo unspecified): the Potency was 11.8 µM (active).

`NC1=N[C@@]2(c3cc(NC(=O)c4ccc(F)cn4)ccc3F)COC[C@@H]2CS1`: the “viability (percent of control)” value was 100% (inactive).

For the compound `CC[C@H]1OC(=O)[C@H](C)C(=O)[C@H](C)[C@@H](O[C@H]2O[C@H](C)C[C@H](N(C)C)[C@@H]2O)[C@](C)(OC)C[C@@H](C)C(=O)[C@H](C)[C@H]2N(CCCCn3cnc(-c4cccnc4)c3)C(=O)O[C@]12C`, the Potency was 16.6 µM (active).

Regarding `CC(C)(C)NC(=O)Nc1cccc(Nc2ncc(F)c(NC(C)(C)CO)n2)c1`, the Potency is 2.35 µM (active).

For `Cc1c(NC(=O)c2ccc(C(C)(C)C)cc2)cccc1-c1cn(C)c(=O)c(Nc2ccc(C(=O)N3CCOCC3)cc2)n1`, the Potency is 20.9 µM (active).

For the compound `COC(=O)N[C@H](C(=O)N1CCC[C@@H]1c1ncc(-c2ccc(-c3ccc(-c4cnc([C@@H]5CCCN5C(=O)[C@@H](NC(=O)OC)C(C)C)[nH]4)cc3)cc2)[nH]1)C(C)C`, the Potency was 26.4 µM (active).

With `CO[C@@H](C(=O)N1Cc2[nH]nc(NC(=O)c3ccc(N4CCN(C)CC4)cc3)c2C1)c1ccccc1`, the Potency is 0.0662 µM (active).

Turning to `COc1ccc2c(Oc3ccc(NC(=O)c4c(C)n(CC(C)(C)O)n(-c5ccccc5)c4=O)nc3)ccnc2c1`, the Potency is 18.7 µM (active).

`Nc1ncnc2ccccc12`: the “viability (percent of control)” value was 106% (inactive).

As for `CCC(=O)O[C@]1(C(=O)CO)CC[C@H]2[C@@H]3CCC4=CC(=O)CC[C@]4(C)[C@@H]3CC[C@@]21C`, the “viability (percent of control)” value is 89.9% (inactive).

`CC(=O)Oc1cc2c(s1)CCN(C(C(=O)C1CC1)c1ccccc1F)C2` (stereo unspecified): the Potency is 2.96 µM (active).
